# SW480 rerep: induces DNA re-replication in SW480 colon adenocarcinoma cells | hit rate 1.8% among 340,000 | Potency, µM (doses to about 46.1 µM), most hits filed as activators | SW480 DNA re-replication, Hoechst DNA content imaging, 48 h; further: nearly all actives have a fitted effect of over 55% in size
#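 Quantitative HTS format with DMSO vehicle controls; 48 hr drug incubation at 37 C, then 40 min Hoechst staining and scanning imager measurement at 405 nm excitation.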
# HT1080-NT tox: kills 2HG-producing HT-1080-NT fibrosarcoma cells; HT-1080-NT fibrosarcoma viability, CellTiter-Glo ATP luminescence, 48 h; Potency, µM (titrated, usually from 46.1 µM), actives largely listed as cytotoxic; hit rate 1.6% among 360,000; AID 686970;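 further: NT is the 2HG producing partner of a matched IDH1 knockdown line; nearly all actives have a fitted effect of over 55% in size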
#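 750 cells/well, RPMI + 5% FBS; 2 h settle, compound pin-transfer, 48 h at 37 degrees C. CellTiter-Glo 10 min RT, luminescence. Normalized to DMSO and media-only wells.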
# KB-3-1 tox: KB-3-1 parental cell cytotoxicity. KB-3-1 viability, CellTiter-Glo ATP luminescence, 72 h. Potency, µM (titrated, usually from 46.1 µM), most hits filed as cytotoxic. hit rate 1.4% among 400,000; further: nearly all actives have a fitted effect of over 60% in size
#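 Using CellTiter-Glo luminescence, growth of non-resistant KB-3-1 adenocarcinoma cells is assessed 72 h after pin-tool compound addition at 37 °C. Normalized responses across the concentration series yield fitted curves.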
# HT1080 IDH1KD tx: toxicity to HT-1080 IDH1 knockdown cells (counter line). AID 686971. HT-1080 IDH1 knockdown viability, ATP luminescence, 48 h. Potency, µM (titrated, usually from 46.1 µM), usual class: cytotoxic. hit rate 2% among 360,000
#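 Cytotoxicity counter-line: IDH1KD HT-1080, 48 h, CellTiter-Glo. Curves classed by r2, magnitude and activity.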
# KB-V1 cytotox: KB-V1 MDR subline cytotoxicity; KB-V1 MDR cells viability, CellTiter-Glo, 72 h; AID 1347076; Potency, µM (doses to about 46.1 µM), hits mostly cytotoxic; hit rate 3.4% among 400,000; further: nearly all actives have a fitted effect of over 60% in size
#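 KB-V1 cells (P-gp-expressing MDR subline of KB-3-1) in phenol-red-free DMEM with 10% FBS were exposed to library compounds over a concentration series for 72 h at 37 degrees C. Viability read by CellTiter-Glo luminescence; concentration-effect curves fitted after normalization.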
# MCF10A rereplic: DNA re-replication induction in MCF 10a cells. Potency, µM (series often up to 46.1 µM), most hits filed as activators. MCF 10A DNA re-replication, Hoechst nuclear intensity, 48 h. hit rate 2.9% among 350,000; further: nearly all actives have a fitted effect of over 50% in size
# Numbers stand for hits; - = inactive; ? = inconclusive; . = no result shown. The list is not random: actives were taken first. Their share in the collection is about 7.9%. The call rests on the fitted dose curve; in most records, active means well fitted curve in the direction sought with a large enough effect; inconclusive means small, poorly fitted or top-dose-only effect, or another doubt; inactive means no such curve, though single readings can be large; an effect the other way counts as inactive or inconclusive.
SMILES,SW480 rerep,HT1080-NT tox,KB-3-1 tox,HT1080 IDH1KD tx,KB-V1 cytotox,MCF10A rereplic
COc1ccc(S(=O)(=O)N2CCN(C(=O)c3cc(C)oc3C)CC2)cc1OC,-,-,-,-,-,-
Cc1[nH][nH]c(=O)c1C(c1ccc(-c2ccc(C(=O)O)cc2)o1)c1c(C)[nH][nH]c1=O,-,-,-,-,-,-
CCOc1ccccc1NC(=O)CSc1nnc2c(CC)c(C)nc(N)n12,-,?,-,-,14.6µM,-
CCCN(CC(=O)Nc1ccccc1C)C(=O)c1ccc2c(c1)OCO2,-,-,-,-,?,-
Cc1cc(N2CCN(C(=O)c3ccoc3)CC2)n2nc(-c3ccccc3)cc2n1,.,-,-,-,-,.
N/C(=N\OC(=O)COc1ccc(Cl)cc1)c1cccnc1,-,-,-,-,?,-
O=C(c1cccc(N2CCCC2=O)c1)N1CCN(c2cccc(Cl)c2)CC1,-,?,5.2µM,13µM,?,-
CC(C)(C)c1ccc(Oc2ccc(NC(=O)c3ccco3)cn2)cc1,-,18.4µM,-,7.31µM,?,?
Cc1noc(C)c1C(=O)N1CCC(Cc2ccccc2)CC1,-,-,-,-,14.6µM,-
O=C(O)C1C(c2ccccc2)C(C(=O)OCc2ccco2)C1c1ccccc1 (stereo unspecified),-,-,-,-,-,-
O=C(NCCCO)c1cc2ccccc2[nH]1,-,-,-,-,-,-
CNc1ncc(-c2nnnn2-c2ccccc2)c(-c2ccccc2)n1,15µM,-,-,-,21µM,?
COc1ccc(C(=O)Nc2cccc(-c3csc(C)n3)c2)cc1S(=O)(=O)N1CCCC1,-,?,-,-,?,-
CC(=O)c1sc(NC(=O)CS(=O)(=O)c2ccccc2)nc1C,-,-,-,-,?,-
COc1cccc(C2CC(c3c(-c4ccccc4)c4cc(Cl)ccc4[nH]c3=O)=NN2S(C)(=O)=O)c1OC (stereo unspecified),?,?,?,18µM,?,?
COc1cc(NC(=O)C(CC(C)C)NS(=O)(=O)c2ccc3c(c2)CCN3C(C)=O)cc(OC)c1 (stereo unspecified),.,.,-,.,?,.
C=C(NC(=O)C(=C)NC(=O)c1csc(C2=N[C@@H]3c4csc(n4)[C@@H]4NC(=O)c5csc(n5)[C@@H]([C@](C)(O)[C@H](C)O)NC(=O)[C@@H]5CSC(=N5)/C(=C/C)NC(=O)[C@@H]([C@H](C)O)NC(=O)c5csc(n5)[C@]3(CC2)NC(=O)[C@@H](C)NC(=O)C(=C)NC(=O)[C@@H](C)NC(=O)[C@@H]([C@@H](C)CC)N[C@H]2C=Cc3c([C@H](C)O)cc(nc3[C@@H]2O)C(=O)O[C@H]4C)n1)C(N)=O,7.18µM,.,.,.,.,8.05µM
Cc1cccc(/C=N/NC(=O)c2cc(-c3cccnc3)nc3c2c(C)nn3-c2ccccc2)c1,-,-,-,-,15µM,?
COc1ccc(CNC(=O)CSc2nnnn2Cc2ccccc2)cc1,?,?,16.4µM,?,?,?
CN=c1sc(C(=O)Nc2ccccc2)c(C)n1C,-,-,-,-,-,-
Cc1ccnc(NC(=O)c2ccccc2NC(=O)C(C)(C)C)c1,16µM,?,?,?,10µM,16µM
CN(C)CCNC(=O)c1cc2c(s1)-c1ccccc1OC2,-,?,-,?,-,?
COc1cc(OC)c2c(-c3cccc(-c4ccc(OC)c(OC)c4)c3)cc(=O)oc2c1,2.06µM,?,-,?,-,1.3µM
Cc1ccccc1N1C(=O)C2C3CC(=O)C(c4ccccc43)C2C1=O (stereo unspecified),-,-,-,-,-,-
CCCCOCCCNC(=S)Nc1ccc(S(=O)(=O)N2CCOCC2)cc1,-,-,?,-,18µM,-
SMILES,SW480 rerep,HT1080-NT tox,KB-3-1 tox,HT1080 IDH1KD tx,KB-V1 cytotox,MCF10A rereplic
O=C(CCC1CCCCC1)N1CCN(Cc2ccc3c(c2)OCO3)CC1,-,-,?,-,23µM,-
S=C(Nc1ccccc1Cl)N1CCN(c2ccccn2)CC1,-,-,-,-,-,-
Nc1sc(-c2ccccc2)cc1C(=O)N1CCNCC1,.,-,-,-,-,.
COc1ccc(CCN2C(=O)CSC2=S)cc1OC,15µM,?,6.5µM,23µM,5.8µM,12µM
Cn1cccc1C(=O)Nc1ccc(Cl)c(S(=O)(=O)N2CCCCC2)c1,-,-,?,-,20.6µM,-
CCN(CC)CCNC(=O)C(=O)Nc1ccc2c(c1)N(S(=O)(=O)c1cccs1)CCC2,5.17µM,?,-,?,-,?
CCOC(=O)c1ccc(Nc2nc(=O)c3cccnc3s2)cc1,-,?,-,2.24µM,6.51µM,?

# Source: PubChem
